In PubChem BioAssay AID1159580 (chemical genetic matrix, 2015):
Where “and” joins values, the source holds several entries; their conditions need not be identical. Identical values can stand only once. Out of some 5,500 compounds screened, about 2,000 (36%) were called active. Roughly 18% stayed inconclusive and do not appear here. Cut-off read from the data, not from the text of the source: active = normalized growth mostly below about 0.91 (no sharp cut-off); inconclusive = no clear call, values can overlap the other calls; inactive = mostly above about 0.92. This is one part of the list.

Assay: chemical genetic growth profiling, strain panel (AID 1159580);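 note: tested at 20 µM; growth read once vehicle control cultures reached saturation at 30 °C; 1 = growth at the plate median or of vehicle wells; lower values mean less growth of the strain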
Conditions: S. cerevisiae deletion strains, growth OD

Measured: normalized growth

CCOC(N)=O
inactive: locus YAL013W, strain DEP1, active compounds read low 0.999 | locus YAL021C, strain ccr4, active compounds read low 0.989 | locus YAL026C, strain drs2, active compounds read low 1 | locus YAL030W, strain snc1, active compounds read low 0.994 | locus YBL061C, strain skt5, active compounds read low 0.997 | locus YBR009C, strain hhf1, active compounds read low 0.987 | locus YBR021W, strain FUR4, active compounds read low 0.97 | locus YBR023C, strain chs3, active compounds read low 0.993 | locus YBR171W, strain sec66, active compounds read low 0.99 | locus YBR229C, strain ROT2, active compounds read low 0.999 | locus YBR231C, strain swc5, active compounds read low 0.995 | locus YBR279W, strain paf1, active compounds read low 0.991 | locus YCL011C, strain gbp2, active compounds read low 0.988 | locus YCL016C, strain dcc1, active compounds read low 1 | locus YCL029C, strain bik1, active compounds read low 1.01 | locus YCL061C, strain MRC1, active compounds read low 0.995 | locus YCL069W, strain vba3, active compounds read low 0.997 | locus YCR088W, strain abp1, active compounds read low 1 | locus YDL005C, strain med2, active compounds read low 0.986 | locus YDL035C, strain GPR1, active compounds read low 1.01 | locus YDL040C, strain nat1, active compounds read low 0.989 | locus YDL074C, strain BRE1, active compounds read low 1 | locus YDL101C, strain DUN1, active compounds read low 1 | locus YDL134C, strain PPH21, active compounds read low 1.01 | locus YDL185W, strain tfp1, active compounds read low 1.01 | locus YDL192W, strain arf1, active compounds read low 1.01 | locus YDR001C, strain nth1, active compounds read low 1 | locus YDR069C, strain doa4, active compounds read low 0.985 | locus YDR101C, strain arx1, active compounds read low 1 | locus YDR137W, strain rgp1, active compounds read low 1.01 | locus YDR150W, strain NUM1, active compounds read low 1 | locus YDR159W, strain sac3, active compounds read low 0.984 | locus YDR162C, strain NBP2, active compounds read low 0.973 | locus YDR195W, strain ref2 0.933 | locus YDR297W, strain sur2, active compounds read low 0.992 | locus YDR318W, strain mcm21, active compounds read low 1.02 | locus YDR334W, strain swr1, active compounds read low 1 | locus YDR335W, strain msn5, active compounds read low 0.997 | locus YDR388W, active compounds read low 1.01 | locus YDR392W, strain spt3, active compounds read low 0.997 | locus YDR502C, strain sam2, active compounds read low 1 | locus YEL003W, strain gim4, active compounds read low 0.997 | locus YEL037C, strain rad23, active compounds read low 1.01 | locus YEL061C, strain CIN8 (second series), active compounds read low 1.01 | locus YEL061C, strain CIN8, active compounds read low 1 | locus YER015W, strain faa2, active compounds read low 0.993 | locus YER016W, strain bim1, active compounds read low 0.997 | locus YER110C, active compounds read low 1.01 | locus YER111C, strain swi4, active compounds read low 0.995 | locus YER155C, strain BEM2 (second series), active compounds read low 0.994 | locus YER155C, strain BEM2, active compounds read low 1 | locus YER167W, strain BCK2, active compounds read low 1.01 | locus YFR010W, strain ubp6, active compounds read low 0.997 | locus YGL078C, strain dbp3, active compounds read low 1.01 | locus YGL086W, strain mad1, active compounds read low 1.01 | locus YGL167C, strain pmr1, active compounds read low 0.987 | locus YGL173C, strain kem1, active compounds read low 0.982 | locus YGL227W, strain vid30, active compounds read low 0.983 | locus YGL240W, strain doc1, active compounds read low 0.982 | locus YGL248W, strain PDE1, active compounds read low 1 | locus YGL253W, strain hxk2, active compounds read low 0.993 | locus YGR078C, strain PAC10, active compounds read low 0.991 | locus YGR135W, strain pre9, active compounds read low 0.991 | locus YGR229C, strain SMI1, active compounds read low 0.985 | locus YGR252W, strain gcn5, active compounds read low 1.08 | locus YHR013C, strain ard1, active compounds read low 0.975 | locus YHR027C, strain rpn1, active compounds read low 0.997 | locus YHR030C, strain SLT2, active compounds read low 1.01 and 0.987 | locus YHR079C, strain IRE1 (second series), active compounds read low 1.01 | locus YHR079C, strain IRE1, active compounds read low 0.983 | locus YHR094C, strain hxt1, active compounds read low 1 | locus YHR129C, strain ARP1, active compounds read low 1.01 | locus YHR142W, strain chs7, active compounds read low 0.995 | locus YHR200W, strain rpn10, active compounds read low 1.01 | locus YIL066C, strain RNR3, active compounds read low 1.03 | locus YIL073C, strain SPO22, active compounds read low 1.06 | locus YIL125W, strain kgd1, active compounds read low 1 | locus YIR030C, strain dcg1, active compounds read low 1 | locus YJL092W, strain hpr5, active compounds read low 0.995 | locus YJL095W, strain BCK1 (second series), active compounds read low 0.992 | locus YJL095W, strain BCK1, active compounds read low 1.01 and 0.996 | locus YJL115W, strain asf1, active compounds read low 0.999 | locus YJL129C, strain trk1, active compounds read low 1 | locus YJL134W, strain LCB3, active compounds read low 1.01 | locus YJL154C, strain vps35, active compounds read low 1 | locus YJL164C, strain tpk1, active compounds read low 0.991 | locus YJL166W, strain qcr8, active compounds read low 0.99 | locus YJL168C, strain set2, active compounds read low 1.02 | locus YJL187C, strain SWE1 (second series), active compounds read low 1.02 | locus YJL187C, strain SWE1, active compounds read low 0.997 | locus YJR043C, strain POL32, active compounds read low 1.02 | locus YJR066W, strain TOR1, active compounds read low 0.959
